# In the library only some 0.51% were active in any assay of this set; here they are far more common.
# E coli growth-1: blocks Escherichia coli growth | OD600, 23 h; active compounds read low | OD600 absorbance (test concentration not listed) | 330,000 tested, 0.21% active | AID 1053175;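 active = OD600 absorbance below the run mean of sample wells minus 3.6 SD, in any replicate, cut at about 0.56 in these data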
# E coli growth-2: reduces bacterial viability in AddAB counter-screen; AID 449728; 330,000 tested, 0.27% active; inhibition, % at 11.9 µM; E. coli V3065 growth, OD600 absorbance, 18 h;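 active = inhibition above the campaign's mean inhibition across all tested compounds plus 3 SD, cut at about 9.9% in these data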;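 note: uninfected addAB+ strain grown without phage in ampicillin broth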
# Tat export inh: E. coli Tat transport inhibition; E. coli MC4100 TorA-mCherry Tat export, fluorescence; inhibition, % at 10 µM; 340,000 tested, 0.036% active;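 active = mean replicate inhibition at least 50% and at least half of replicates individually reaching 50%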;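 note: exported cargo escapes ClpAP degradation while cytoplasmic cargo is degraded and loses fluorescence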
# AddAB inh: less growth of phage-infected E. coli with AddAB; AID 435030; inhibition, % at 11.9 µM; 330,000 tested, 0.29% active; E. coli expressing H. pylori AddAB, absorbance growth; in the data active = inhibition above about 12%
# phage Ecoli inh: E. coli growth loss with phage present | 360,000 tested, 0.26% active | inhibition, % at 11.9 µM | growth absorbance; in the data active = inhibition above about 11%
# RecBCD conf: growth loss of phage-infected V66 E. coli, RecBCD confirmation screen; inhibition, % at 11.9 µM; shares compounds with phage Ecoli inh; E. coli V66 + T4 2- phage, growth OD; 890 tested, 45% active; AID 651982;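 active = mean inhibition over triplicates exceeding the hit threshold derived in the original primary screen, cut at about 11% in these data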
# Ecoli viability: inhibits E. coli viability, flagging RecBCD hits as nonselective; shares compounds with phage Ecoli inh; absorbance (OD) growth; inhibition, % at 11.9 µM; 890 tested, 29% active; AID 651983; in the data active = inhibition above about 20%;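 note: E. coli strain V66 grown with compound alone and no phage infection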
# AddAB phage OD: growth loss of phage-infected AddAB E. coli, RecBCD counter-screen; shares compounds with phage Ecoli inh; E. coli expressing H. pylori AddAB + T4 phage, OD growth; gene 2 mutant T4, recBCD-deleted host; inhibition, % at 11.9 µM; 890 tested, 45% active; AID 651984;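 active = mean inhibition above the solvent-only control wells' mean plus 3 SD, cut at about 22% in these data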;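 note: higher means less bacterial growth from phage killing when AddAB is blocked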
# Numbers stand for hits; i = inactive; nt = no result shown.
SMILES,E coli growth-1,E coli growth-2,Tat export inh,AddAB inh,phage Ecoli inh,RecBCD conf,Ecoli viability,AddAB phage OD
COc1ccccc1NC(=O)NNC(=O)c1ccc2ccccc2c1O,i,nt,i,nt,11,i,i,i
O=S(=O)(c1ccc(Cl)cc1)N1CCN(Cc2ccc(O)c3ncccc23)CC1,i,i,i,i,17,i,i,i
O=c1[nH]nnc2c1ncn2C1OC(CO)C(O)C1O (stereo unspecified),nt,nt,nt,nt,16,23,i,28
COc1cc(CCCN2C(N)=NCC2c2ccccc2)cc(OC)c1OC (stereo unspecified),i,nt,nt,nt,nt,nt,nt,nt
Cn1c(-c2ccc3c(c2)OCO3)cnc1NCc1ccccc1,i,i,i,i,i,nt,nt,nt
O=C(O)c1ccccc1NC(c1ccccc1)c1ccc2cccnc2c1O (stereo unspecified),nt,nt,i,nt,i,nt,nt,nt
CCc1ccc(NC(=O)NNC(=O)c2ccc3ccccc3c2O)cc1,i,nt,i,nt,13,i,i,i
COc1ccc2c(c1)SC(=CC(=O)c1ccncc1)N2C,i,nt,nt,nt,nt,nt,nt,nt
Nc1ccc(S(=O)(=O)Nc2ncccn2)cc1,i,i,i,i,11,i,i,i
c1ccc(-c2cc3c(ccc4nonc43)nn2)cc1,i,i,i,i,i,nt,nt,nt
CN(C)C(=O)C(=Cc1cccc(Oc2ccccc2)c1)NC(=O)c1ccccc1,i,nt,nt,nt,nt,nt,nt,nt
CCOC(=O)c1cn(-c2ccc([N+](=O)[O-])cc2)c2cc(Cl)c([N+](=O)[O-])cc2c1=O,i,i,i,i,i,nt,nt,nt
CC(C)C(C(=O)N1CCNCC1)n1cc(CCO)nn1 (stereo unspecified),i,nt,nt,nt,nt,nt,nt,nt
COC(=O)c1ccc(NC(=O)Nc2ccc([N+](=O)[O-])cc2)cc1,0.42,i,i,i,14,i,i,i
COc1cc2c(cc1OC)C1Cc3cc4c(cc3C(C2)N1C)OCO4 (stereo unspecified),i,nt,nt,nt,nt,nt,nt,nt
CCC1=C(OC(=O)N(CC)CC)N2C(=O)OC(=NCC(=O)OC)[C@]2(Cc2ccccc2)C2C1=CCC1C(=O)N(CC(=O)OC)C(=O)C12 (stereo partly specified),i,nt,nt,nt,nt,nt,nt,nt
O=C(NC1CC1)C1=CC(c2ccc(C(F)(F)F)cc2)CC(OCc2ccc(CO)cc2)O1 (stereo unspecified),i,nt,nt,nt,nt,nt,nt,nt
COc1ccc(Cc2noc(CN(C)CC3(N4CCOCC4)CCCCC3)n2)cc1OC,i,i,i,i,94,i,i,i
COc1ccc(CCc2cc(OC)c(OC)c(OC)c2)cc1,nt,nt,i,nt,i,nt,nt,nt
O=C(NNS(=O)(=O)c1ccc(F)cc1)c1cc(Cl)ccc1O,i,nt,i,nt,15,i,i,i
CC(=NNC(=S)N1CCC1)c1ccccn1,nt,nt,i,nt,41,43,52,41
Cc1ccc(C(=O)CC(=O)COc2ccc(Cl)cc2C)cc1,i,i,i,i,12,i,i,i
NC(=O)c1oc2ccccc2c1NC(=O)c1ccc(F)cc1,i,i,i,i,i,nt,nt,nt
CC1=NN(C(N)=S)C(=O)C1N=Nc1c(C)cc(C)cc1C (stereo unspecified),i,i,i,i,i,nt,nt,nt
CC1OC2CC(=O)OC2C2=C1C(=O)c1c(O)cccc1C2=O (stereo unspecified),nt,nt,nt,nt,14,i,i,i
SMILES,E coli growth-1,E coli growth-2,Tat export inh,AddAB inh,phage Ecoli inh,RecBCD conf,Ecoli viability,AddAB phage OD
COc1ccc2sc(-c3ccc(SC)cc3)c(C=Cc3ccc(OC)c(OC)c3)c2c1,i,nt,nt,nt,nt,nt,nt,nt
CCNC(=S)NNC(=S)NCc1ccccc1,i,i,i,i,11,i,i,i
CC(C)c1ccccc1NC(=S)NCc1nc2ccccc2[nH]1,i,i,i,i,i,nt,nt,nt
CCOC(=O)c1c[nH]c2c([N+](=O)[O-])cc(OC)cc2c1=O,0.45,nt,i,nt,12,i,i,44
CCC(C)NC(=O)C1c2ccccc2C(=O)N1Cc1cc(OC)ccc1OC (stereo unspecified),i,i,i,i,14,i,i,i
COc1ccc2cc(C(=O)N/N=C/c3sc4ccccc4c3O)ccc2c1,nt,12,i,i,23,14,i,i
On1onc2c3cc(-c4ccccc4)nc3ccc21,0.47,11,i,i,13,i,i,i
COc1ccccc1NC(=S)NN=C(C)c1ccccn1,nt,nt,i,nt,17,14,i,i

# Screening results: PubChem, several laboratories
